Assay results from PubChem BioAssay (EPA / NIEHS).
Records with an inconclusive call do not appear. More than one record can exist for a structure, and the calls need not agree. Calls of active or inactive are those of the source. The calls were made as follows, unless noted: active = hit-call score of the fitted dose curve at least 0.9, where 1 is the maximum; inconclusive = response in the unintended direction; inactive = score below 0.9.

Legend:
[1] = target: Retinoic acid receptor alpha (Homo sapiens) (UniProt P10276); assay: ATG_DR5_RAR_CIS: Attagene CIS-FACTORIAL HepG2 Assay for human Retinoic Acid Receptor Alpha (RARE), DR5 submotif (AID 2282934; active = hit-call score of the fitted dose curve at least 0.9, where 1 is the maximum; inactive = score below 0.9); details: HepG2 Attagene cis-factorial RARE DR5 reporter, mRNA; actives raise or lower the signal
In short: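 HepG2 cells transiently transfected with multiplexed reporter units; DR5 cis-element drives reporter through endogenous transcription factors. After 24 h dosing, reporter mRNA quantified by RT-PCR, fluorescent labeling, HpaI digestion and capillary electrophoresis; bidirectional fitting versus DMSO.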

[2] = ATG_GLI_CIS: Attagene CIS-FACTORIAL HepG2 Assay for human Zinc Finger Protein GLI1 (AID 2282945; active = hit-call score of the fitted dose curve at least 0.9, where 1 is the maximum; inactive = score below 0.9); details: HepG2, Attagene cis-factorial reporter mRNA, GLI element; actives raise or lower the signal
In short: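 Transiently transfected HepG2 cells report endogenous transcription factor activity via cis-element-driven reporter units. After 24 h compound exposure, reporter mRNA was measured by RT-PCR with capillary electrophoresis; bidirectional fitting against DMSO baseline.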

[3] = ATG_GRE_CIS: Attagene CIS-FACTORIAL HepG2 Assay for human Glucocorticoid Response Elements (GRE) (AID 2282947; active = hit-call score of the fitted dose curve at least 0.9, where 1 is the maximum; inactive = score below 0.9); details: HepG2 GRE cis-reporter, Attagene multiplex mRNA; actives raise or lower the signal
In short: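 Transiently transfected HepG2 cells carrying GRE cis-reporter units (endogenous TF activity) dosed 24 h; reporter mRNA quantified by RT-PCR, 6-FAM labelling, HpaI digestion and capillary electrophoresis. Bidirectional fit versus DMSO baseline.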

[4] = ATG_PBREM_CIS: Attagene CIS-FACTORIAL HepG2 Assay for human Phenobarbital-responsive Enhancer Module (PBREM) (AID 2282955; active = hit-call score of the fitted dose curve at least 0.9, where 1 is the maximum; inactive = score below 0.9); details: HepG2 PBREM cis-reporter, Attagene multiplexed transcription; actives raise or lower the signal
In short: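 Multiplexed cis-reporter readout in human hepatoma HepG2 cells; PBREM-regulated transcript quantified after 24 h exposure by fluorescent RT-PCR fragment analysis. Signal changes up or down fitted relative to DMSO.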

[5] = target: Nuclear respiratory factor 1 (Homo sapiens) (UniProt Q16656); assay: ATG_NRF1_CIS: Attagene CIS-FACTORIAL HepG2 Assay for human Nuclear Respiratory Factor 1 (NRF1) Orphan Gene (AID 2282987; active = hit-call score of the fitted dose curve at least 0.9, where 1 is the maximum; inactive = score below 0.9); details: HepG2 NRF1 cis-element reporter, Attagene multiplex; actives raise or lower the signal
In short: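 Reporter mRNA induction or loss in HepG2 cells after 24 h dosing; cis-regulated reporter constructs report endogenous transcription-factor activity. Quantified by RT-PCR/capillary electrophoresis fluorescence, DMSO-referenced.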

[6] = ATG_NF_kB_CIS: Attagene CIS-FACTORIAL HepG2 Assay for human Nuclear Factor Kappa B (NF-kB) (AID 2282991; active = hit-call score of the fitted dose curve at least 0.9, where 1 is the maximum; inactive = score below 0.9); details: HepG2 Attagene cis-factorial NF-kB reporter mRNA; actives raise or lower the signal
In short: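 DMSO served as negative control and baseline for bidirectional curve fitting. Transiently transfected HepG2 cells were dosed for 24 h, then reporter transcripts were measured by RT-PCR with capillary electrophoresis detection.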

[7] = target: human Retinoid X Receptor beta (RXRb), RXRB (gene 6257) (UniProt P28702); assay: ATG_RXRb_TRANS: Attagene TRANS-FACTORIAL HepG2 Assay for human Retinoid X Receptor beta (RXRb) (AID 2283013)
In short: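 Transfect HepG2 with GAL4-UAS multi-reporter constructs (chimeric NR-Gal4, TRANS format); dose compound 24 h; isolate RNA, RT-PCR, FAM primer extension, HpaI digest; quantify by capillary electrophoresis; positive direction vs DMSO.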

[8] = target: Hepatocyte nuclear factor 4-alpha (Homo sapiens) (UniProt P41235); assay: ATG_HNF4a_TRANS: Attagene TRANS-FACTORIAL HepG2 Assay for human Hepatocyte Nuclear Factor 4 alpha (HNF4a) (AID 2282982); details: HepG2 HNF4a transactivation reporter, mRNA readout
In short: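 HepG2 cells transiently transfected with HNF4a-Gal4 chimera and GAL4-UAS reporter units, dosed for 24 h. Reporter mRNA measured by RT-PCR, fluorescent primer extension and capillary electrophoresis; gain-of-signal fitted relative to DMSO.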

[9] = ATG_M_32_TRANS: Attagene TRANS-FACTORIAL HepG2 Assay for M32 Transcription Factor (Internal Marker) (AID 2282984); details: HepG2 Attagene TRANS M32 internal marker reporter;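 also: transcript level of a background control reporter unit measured by RT-PCR and capillary electrophoresis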
In short: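 HepG2 cells transiently transfected with GAL4-UAS reporter units, dosed for 24 hours. Reporter mRNA quantified by RT-PCR, 6-FAM labelling, HpaI digestion and capillary electrophoresis; internal-marker signal fitted upward relative to DMSO.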

[10] = ATG_Oct_MLP_CIS: Attagene CIS-FACTORIAL HepG2 Assay for human Octamer-Binding Transcription Factor (Oct) (AID 2282993; active = hit-call score of the fitted dose curve at least 0.9, where 1 is the maximum; inactive = score below 0.9); details: HepG2 Attagene cis-factorial Oct reporter, mRNA; actives raise or lower the signal
In short: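 After 24 h compound exposure, transfected HepG2 cells were lysed for total RNA; reporter-specific cDNA was PCR-amplified, fluorescently labelled and sized by capillary electrophoresis. Bidirectional curve fitting used DMSO as baseline.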

[11] = TOX21_p53_BLA_p2_viability: Viability Assessment in the Tox21 HCT-116 p53 Agonism Beta-lactamase Assay, Phase 2 (AID 2283591);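 also: compound exposure lasted 16 h at 37 °C; actives lower the ATP signal meaning cytotoxicity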
In short: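 HCT116 p53-bla cells, 4000/well, dosed after 5 h plating (217-fold dilution of DMSO stocks) and incubated 16 h at 37C. Viability taken as cellular ATP by CellTiter-Glo luminescence after 30 min RT; signal loss marks cytotoxicity.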

[12] = target: Cellular tumor antigen p53 (Homo sapiens) (UniProt P04637); assay: TOX21_p53_BLA_p2_ratio: Tox21 HCT-116 p53 Agonism Beta-lactamase Assay, Ratio, Phase 2 (AID 2283592)
In short: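 HCT116 p53-bla; 4000 cells/well; 5 h pre-incubation; cpd in DMSO, 217-fold dilution; 16 h 37C/5% CO2; CCF4-AM 2 h RT; Ex 405, Em 460/530 ratio; DMSO = baseline; positive fitting direction.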

[13] = target: Cellular tumor antigen p53 (Homo sapiens) (UniProt P04637); assay: TOX21_p53_BLA_p5_ratio: Tox21 HCT-116 p53 Agonism Beta-lactamase Assay, Ratio, Phase 5 (AID 2283599)
In short: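 HCT-116 p53-bla cells (4000/well) plated 5 h, dosed with compound (217-fold DMSO dilution) for 16 h at 37 C; CCF4-AM substrate 2 h at room temperature. Activity is the 460/530 nm emission ratio (405 nm excitation), fitted in gain-of-signal direction versus DMSO.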

[14] = TOX21_p53_BLA_p5_viability: Viability Assessment in the Tox21 HCT-116 p53 Agonism Beta-lactamase Assay, Phase 5 (AID 2283600)
In short: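 4000 cells/well; 5 h pre-incubation; DMSO compounds pin-transferred, 217-fold dilution; 16 h, 37C/5% CO2; CCF4-AM 2 h RT; CellTiter-Glo 30 min RT; luminescence.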

[15] = target: Cellular tumor antigen p53 (Homo sapiens) (UniProt P04637); assay: TOX21_p53_BLA_p4_ratio: Tox21 HCT-116 p53 Agonism Beta-lactamase Assay, Ratio, Phase 4 (AID 2283601)
In short: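 HCT-116 p53 beta-lactamase reporter cells (4000/well) preincubated 5 h, then compound (217-fold dilution of DMSO stock) for 16 h at 37C. CCF4-AM substrate added 2 h at room temperature; 460/530 nm emission ratio fitted upward versus DMSO.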

[16] = ATG_TCF_b_cat_CIS: Attagene CIS-FACTORIAL HepG2 Assay for human T-Cell-Factor with beta-catenin (TCF/b-cat) (AID 2282965; active = hit-call score of the fitted dose curve at least 0.9, where 1 is the maximum; inactive = score below 0.9); details: HepG2 TCF/beta-catenin cis-reporter transcription, actives raise or lower the signal
In short: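 HepG2 cells transiently transfected with cis-promoter-driven multiplexed reporter units; reporter mRNA measured 24 h after dosing by RT-PCR, FAM labelling, HpaI digestion and capillary electrophoresis. Bidirectional fitting relative to DMSO baseline.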

[17] = ATG_GAL4_TRANS: Attagene TRANS-FACTORIAL HepG2 Assay for GAL4 (Internal Marker) (AID 2282976); details: HepG2 Attagene TRANS GAL4 internal marker reporter
In short: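 First, HepG2 cells were transfected with reporter units under GAL4-UAS control. Next, they were treated with chemical for 24 h. Finally, RNA was reverse-transcribed, PCR-amplified, FAM-labelled and resolved by capillary electrophoresis, with induction scored against DMSO.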

[18] = target: Transcriptional activator Myb (Homo sapiens) (UniProt P10242); assay: ATG_Myb_CIS: Attagene CIS-FACTORIAL HepG2 Assay for human Myeloblastosis (Myb) Proto-Oncogene Transcription Factor (AID 2282986; active = hit-call score of the fitted dose curve at least 0.9, where 1 is the maximum; inactive = score below 0.9); details: HepG2 Attagene CIS-FACTORIAL Myb reporter transcription; actives raise or lower the signal
In short: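 Using HepG2 liver cells bearing transiently transfected cis-promoter reporter constructs, the assay measures induction or loss of reporter mRNA after 24 hours of dosing. Detection used fluorescently labeled RT-PCR products separated by capillary electrophoresis.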

[19] = target: Cellular tumor antigen p53 (Homo sapiens) (UniProt P04637); assay: TOX21_p53_BLA_p3_ratio: Tox21 HCT-116 p53 Agonism Beta-lactamase Assay, Ratio, Phase 3 (AID 2283596)
In short: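 HCT116 p53-bla cells (4000/well) given compound in DMSO (217-fold dilution) after 5 h, incubated 16 h at 37C. CCF4-AM substrate 2 h at room temperature; 460/530 nm emission ratio, gain fitted against DMSO.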

[20] = target: X-box-binding protein 1 (Homo sapiens) (UniProt P17861); assay: ATG_Xbp1_CIS: Attagene CIS-FACTORIAL HepG2 Assay for human X-box Binding Protein 1 (XBP1) (AID 2282972; active = hit-call score of the fitted dose curve at least 0.9, where 1 is the maximum; inactive = score below 0.9); details: HepG2 XBP1 cis-element reporter, Attagene multiplex; actives raise or lower the signal
In short: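 HepG2 cells transiently transfected with cis-regulated multiple reporter transcription units; endogenous transcription factor activity measured 24 hours after chemical dosing. Reporter mRNA quantified by RT-PCR, 6-FAM primer extension, HpaI digestion and capillary electrophoresis; bidirectional fitting versus DMSO.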

Measured: AC50

Chain of Cellular tumor antigen p53 (Homo sapiens) (P04637 whole entry, looked up): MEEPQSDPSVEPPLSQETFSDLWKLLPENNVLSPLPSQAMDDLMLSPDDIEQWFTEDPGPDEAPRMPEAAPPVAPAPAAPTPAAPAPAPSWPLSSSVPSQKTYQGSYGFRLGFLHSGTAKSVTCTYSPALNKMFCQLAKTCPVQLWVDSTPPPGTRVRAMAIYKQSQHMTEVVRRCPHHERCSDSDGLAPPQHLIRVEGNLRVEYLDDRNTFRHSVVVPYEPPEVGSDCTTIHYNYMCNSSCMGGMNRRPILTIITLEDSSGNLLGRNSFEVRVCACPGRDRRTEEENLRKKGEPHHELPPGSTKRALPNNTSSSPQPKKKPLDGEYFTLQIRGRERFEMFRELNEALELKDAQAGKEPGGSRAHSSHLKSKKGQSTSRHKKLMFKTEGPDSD
Chain of Retinoic acid receptor alpha (Homo sapiens) (P10276 whole entry, looked up): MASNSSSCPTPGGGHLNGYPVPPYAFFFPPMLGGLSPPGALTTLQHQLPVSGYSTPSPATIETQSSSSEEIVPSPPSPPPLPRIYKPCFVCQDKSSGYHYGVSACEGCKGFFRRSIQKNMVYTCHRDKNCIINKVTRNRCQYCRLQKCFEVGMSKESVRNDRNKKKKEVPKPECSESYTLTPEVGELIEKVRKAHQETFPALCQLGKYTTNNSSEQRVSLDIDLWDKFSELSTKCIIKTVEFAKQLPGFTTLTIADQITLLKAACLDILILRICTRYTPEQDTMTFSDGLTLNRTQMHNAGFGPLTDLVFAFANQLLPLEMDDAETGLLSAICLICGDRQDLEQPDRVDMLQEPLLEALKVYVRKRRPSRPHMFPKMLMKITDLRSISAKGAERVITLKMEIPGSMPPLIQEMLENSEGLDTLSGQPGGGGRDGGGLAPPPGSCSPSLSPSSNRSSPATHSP
Chain of Transcriptional activator Myb (Homo sapiens) (P10242 whole entry, looked up): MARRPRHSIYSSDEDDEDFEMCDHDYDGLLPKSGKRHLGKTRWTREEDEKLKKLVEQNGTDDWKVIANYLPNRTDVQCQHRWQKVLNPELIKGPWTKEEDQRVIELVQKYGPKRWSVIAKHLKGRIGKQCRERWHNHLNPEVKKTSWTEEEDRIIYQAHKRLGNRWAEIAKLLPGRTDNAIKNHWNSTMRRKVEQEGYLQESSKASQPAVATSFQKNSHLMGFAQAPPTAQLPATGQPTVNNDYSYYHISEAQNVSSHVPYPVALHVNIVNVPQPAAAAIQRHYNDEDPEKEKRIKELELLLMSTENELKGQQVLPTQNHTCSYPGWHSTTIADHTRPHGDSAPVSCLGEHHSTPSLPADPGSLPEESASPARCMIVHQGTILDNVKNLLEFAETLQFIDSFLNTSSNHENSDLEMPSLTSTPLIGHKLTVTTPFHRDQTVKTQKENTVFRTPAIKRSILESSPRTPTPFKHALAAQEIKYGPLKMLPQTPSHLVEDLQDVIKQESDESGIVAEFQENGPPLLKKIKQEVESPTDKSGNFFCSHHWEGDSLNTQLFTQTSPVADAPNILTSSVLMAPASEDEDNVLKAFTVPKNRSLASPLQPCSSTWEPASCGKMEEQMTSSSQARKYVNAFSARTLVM
Chain of human Retinoid X Receptor beta (RXRb), RXRB (gene 6257) (P28702 whole entry, looked up, the tested form may be a part): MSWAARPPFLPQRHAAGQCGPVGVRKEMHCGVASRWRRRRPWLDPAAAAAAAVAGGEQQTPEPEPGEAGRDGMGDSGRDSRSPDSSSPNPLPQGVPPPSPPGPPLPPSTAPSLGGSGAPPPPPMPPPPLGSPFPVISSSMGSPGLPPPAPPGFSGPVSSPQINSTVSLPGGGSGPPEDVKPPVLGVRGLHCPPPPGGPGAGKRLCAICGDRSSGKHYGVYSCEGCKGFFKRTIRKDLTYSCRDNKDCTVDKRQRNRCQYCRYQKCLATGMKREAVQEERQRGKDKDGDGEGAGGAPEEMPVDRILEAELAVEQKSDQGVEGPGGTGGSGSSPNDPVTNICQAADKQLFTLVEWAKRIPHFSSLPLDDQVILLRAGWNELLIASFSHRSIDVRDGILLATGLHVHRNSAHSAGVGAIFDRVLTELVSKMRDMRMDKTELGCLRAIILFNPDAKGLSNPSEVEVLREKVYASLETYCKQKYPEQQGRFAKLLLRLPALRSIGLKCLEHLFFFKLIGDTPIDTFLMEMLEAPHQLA
Chain of Hepatocyte nuclear factor 4-alpha (Homo sapiens) (P41235 whole entry, looked up, the tested form may be a part): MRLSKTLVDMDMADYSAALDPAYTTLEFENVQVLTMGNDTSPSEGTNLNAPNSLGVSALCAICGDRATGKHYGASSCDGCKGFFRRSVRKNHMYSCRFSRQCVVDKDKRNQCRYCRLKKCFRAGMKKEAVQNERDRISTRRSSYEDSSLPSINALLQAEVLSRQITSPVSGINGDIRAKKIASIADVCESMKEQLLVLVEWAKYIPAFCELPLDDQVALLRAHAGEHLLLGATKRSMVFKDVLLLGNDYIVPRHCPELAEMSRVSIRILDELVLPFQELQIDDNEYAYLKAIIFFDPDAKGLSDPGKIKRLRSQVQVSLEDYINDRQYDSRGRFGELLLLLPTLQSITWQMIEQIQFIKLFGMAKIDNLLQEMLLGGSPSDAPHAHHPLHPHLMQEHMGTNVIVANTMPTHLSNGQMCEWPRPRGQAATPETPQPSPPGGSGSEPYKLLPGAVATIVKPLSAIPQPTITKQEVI
Chain of Nuclear respiratory factor 1 (Homo sapiens) (Q16656 whole entry, looked up): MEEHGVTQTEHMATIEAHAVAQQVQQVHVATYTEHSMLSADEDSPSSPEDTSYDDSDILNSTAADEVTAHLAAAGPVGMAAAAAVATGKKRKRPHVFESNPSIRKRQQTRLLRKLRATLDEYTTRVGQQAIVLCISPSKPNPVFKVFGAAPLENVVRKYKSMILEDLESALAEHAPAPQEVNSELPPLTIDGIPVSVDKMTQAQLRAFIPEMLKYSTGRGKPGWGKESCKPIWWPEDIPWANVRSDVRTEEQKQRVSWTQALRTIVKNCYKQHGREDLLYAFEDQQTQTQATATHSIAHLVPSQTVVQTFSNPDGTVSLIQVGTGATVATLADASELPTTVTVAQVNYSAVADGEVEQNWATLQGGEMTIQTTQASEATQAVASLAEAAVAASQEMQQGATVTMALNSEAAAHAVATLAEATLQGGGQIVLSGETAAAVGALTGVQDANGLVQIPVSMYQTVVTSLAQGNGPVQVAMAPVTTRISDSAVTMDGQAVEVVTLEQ
Chain of X-box-binding protein 1 (Homo sapiens) (P17861 whole entry, looked up): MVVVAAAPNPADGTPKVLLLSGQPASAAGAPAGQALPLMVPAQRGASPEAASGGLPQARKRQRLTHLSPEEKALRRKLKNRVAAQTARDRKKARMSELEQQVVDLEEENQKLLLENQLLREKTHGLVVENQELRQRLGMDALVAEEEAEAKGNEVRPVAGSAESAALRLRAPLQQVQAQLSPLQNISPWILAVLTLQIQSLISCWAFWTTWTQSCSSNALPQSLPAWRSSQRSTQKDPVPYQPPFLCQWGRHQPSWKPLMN

O=C(C1CCCCC1)N1CC(=O)N2CCc3ccccc3C2C1 (centres undefined)
inactive: [1] | [2] | [3] | [4] | [5] | [6] | [7]

CCCCCCC(O)CCCCCCCCCCC(=O)OC (centres undefined)
active: [7] 53.5 µM
inactive: [1] | [2] | [3] | [4] | [8] | [9] | [5] | [6] | [10] | [11] | [12] | [13] | [14] | [15]

c1cc[c]([Bi]([c]2ccccc2)[c]2ccccc2)cc1
inactive: [2] | [3] | [4] | [16] | [17] | [8] | [5] | [6] | [10]
active: [7] 7.42 µM

NC(=O)c1ccc(N)cc1
inactive: [1] | [3] | [4] | [17] | [8] | [5] | [6] | [10] | [7] | [11] | [12] | [14] | [15]

O=C(O)c1cc(Cl)cc(Cl)c1O
inactive: [17] | [8] | [18] | [5] | [6] | [10] | [7] | [11] | [12] | [19] | [13] | [14] | [15]

CC1=NN(c2cc(Cl)c(S(=O)(=O)O)cc2Cl)C(=O)C1N=Nc1ccc(S(=O)(=O)O)cc1 (centres undefined)
inactive: [2] | [16] | [17] | [18] | [5] | [6] | [10] | [7] | [11] | [12] | [19] | [13] | [14] | [15]

F[B-](F)(F)F
inactive: [16] | [20] | [8] | [9] | [18] | [5] | [10]

CN(C)CCCN1c2ccccc2CCc2ccc(Cl)cc21
active: [16] 7.29 µM | [7] 5.79 µM | [11] 79 µM | [13] 86.8 µM | [14] 77.1 µM
inactive: [2] | [3] | [4] | [17] | [8] | [18] | [5] | [6] | [12] | [19] | [13] | [14] | [15]

C1=CCC=C1
inactive: [2] | [16] | [20] | [17] | [8] | [9] | [18] | [7]

CCOC(=O)c1ccccc1
inactive: [16] | [9] | [18] | [5] | [11] | [12] | [19] | [13]
active: [3] 61.9 µM
